Usually AC50 stands for the midpoint of the concentration-response curve, whichever way the signal moves.

Read-out in assay [1]: NAD(P)H dehydrogenase [quinone] 1 (NQO1), NQO1 (gene 1728)
The experiment in a line: LTEA_HepaRG_NQO1: Life Technologies and Expression Analysis (LTEA) Assay for NAD(P)H dehydrogenase [quinone] 1 (NQO1) using HepaRG (AID 2283526). As to conditions: mRNA level, 48 h; actives raise or lower the signal. Put shortly:
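qRT-PCR read-out (Fluidigm TaqMan), normalized to three housekeeping genes, after 48 h chemical exposure of HepaRG cells. Concentrations: eight points, top 100 uM, half-log steps, 0.5% DMSO vehicle. Gain or loss of signal fitted relative to DMSO.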

Read-out in assay [2]: Nuclear factor erythroid 2-related factor 2 (Homo sapiens) (UniProt Q16236)
The assay is described as follows: LTEA_HepaRG_NFE2L2: Life Technologies and Expression Analysis (LTEA) Assay for Nuclear factor erythroid 2-related factor 2 (NFE2L2) Transcription Factor using HepaRG (AID 2283527). As to conditions: mRNA level, 48 h; actives raise or lower the signal. Summed up:
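Human liver HepaRG line treated in duplicate for 48 h with an eight-point series topping at 100 uM. Gene expression of NFE2L2 by qRT-PCR, bidirectionally fitted against the vehicle control.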

Read-out in assay [3]: succinate dehydrogenase complex iron sulfur subunit B (SDHB), SDHB (gene 6390)
The experiment in a line: LTEA_HepaRG_SDHB: Life Technologies and Expression Analysis (LTEA) Assay for succinate dehydrogenase complex iron sulfur subunit B (SDHB) using HepaRG (AID 2283528). Conditions: mRNA level, 48 h; actives raise or lower the signal. Put shortly: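 SDHB transcript level read by TaqMan qRT-PCR, housekeeping-normalised (ACTB, GAPDH, POLR2A), after 48 h chemical treatment of plated HepaRG cells; eight concentrations top 100 uM, half-log steps, 0.5% DMSO, duplicates; fitted both directions against DMSO.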

Read-out in assay [4]: Signal transducer and activator of transcription 3 (Homo sapiens) (UniProt P40763)
The assay is described as follows: LTEA_HepaRG_STAT3: Life Technologies and Expression Analysis (LTEA) Assay for Signal transducer and activator of transcription (STAT3) using HepaRG (AID 2283529). Conditions: mRNA level, 48 h; actives raise or lower the signal. Put shortly: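 In this transcriptional endpoint, HepaRG cultures receive test chemicals at up to 100 uM for 48 h, tested in duplicate. STAT3 mRNA is normalized to ACTB, GAPDH and POLR2A.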

Read-out in assay [5]: sulfotransferase 2A1 (SULT2A1), SULT2A1 (gene 6822)
The experiment in a line: LTEA_HepaRG_SULT2A1: Life Technologies and Expression Analysis (LTEA) Assay for sulfotransferase 2A1 (SULT2A1) using HepaRG (AID 2283531). As to conditions: mRNA level, 48 h; actives raise or lower the signal. Summed up:
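HepaRG, 48 h chemical exposure, 8-pt half-log curve from 100 uM in 0.5% DMSO, duplicates. Readout: TaqMan qRT-PCR of SULT2A1 mRNA, housekeeping-normalized. Bidirectional fit vs DMSO baseline.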

Read-out in assay [6]: Transforming Growth Factor (TGFA), TGFA (gene 7039)
The experiment in a line: LTEA_HepaRG_TGFA: Life Technologies and Expression Analysis (LTEA) Assay for Transforming Growth Factor (TGFA) using HepaRG (AID 2283532). Conditions: mRNA level, 48 h; actives raise or lower the signal. Summed up:
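Gene expression of TGFA was quantified by qRT-PCR after human HepaRG cells were treated for 48 h with test chemicals (eight concentrations, highest 100 uM, 0.5% DMSO). Activity in either direction was fitted relative to DMSO.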

Read-out in assay [7]: Transforming Growth Factor (TGFB1), TGFB1 (gene 7040)
The experiment in a line: LTEA_HepaRG_TGFB1: Life Technologies and Expression Analysis (LTEA) Assay for Transforming Growth Factor (TGFB1) Transporter using HepaRG (AID 2283533). Conditions: mRNA level, 48 h; actives raise or lower the signal. Summed up:
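qRT-PCR readout of TGFB1 transcript in HepaRG lysates, normalized to three housekeeping genes; gain or loss of signal fitted relative to 0.5% DMSO vehicle. Exposure: 48 h, 8-point curve from 100 uM, duplicate wells.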

Read-out in assay [8]: TIMP1, TIMP1 (gene 7076)
The assay is described as follows: LTEA_HepaRG_TIMP1: Life Technologies and Expression Analysis (LTEA) Assay for TIMP1 using HepaRG (AID 2283534). Conditions: mRNA level, 48 h; actives raise or lower the signal. Put shortly:
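HepaRG, 48 h exposure, 8-pt half-log series from 100 uM in 0.5% DMSO, duplicates; TIMP1 transcript by Fluidigm qRT-PCR, housekeeping-normalized; bidirectional curve fit vs DMSO baseline.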

Read-out in assay [9]: Tumor necrosis factor receptor 1 (TNFRSF1A), TNFRSF1A (gene 7132)
The experiment in a line: LTEA_HepaRG_TNFRSF1A: Life Technologies and Expression Analysis (LTEA) Assay for Tumor necrosis factor receptor 1 (TNFRSF1A) using HepaRG (AID 2283535). As to conditions: mRNA level, 48 h; actives raise or lower the signal. Put shortly: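 HepaRG, 48 h plating then 48 h chemical exposure, serum-free induction media; 8-pt CRC from 100 uM, half-log, 0.5% DMSO vehicle, duplicates. Readout: TaqMan qRT-PCR (Fluidigm), housekeeping-gene normalized; bidirectional fit vs DMSO.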

Read-out in assay [10]: Thyroid Hormone Responsive (THRSP), THRSP (gene 7069)
The experiment in a line: LTEA_HepaRG_THRSP: Life Technologies and Expression Analysis (LTEA) Assay for Thyroid Hormone Responsive (THRSP) using HepaRG (AID 2283536). As to conditions: mRNA level, 48 h; actives raise or lower the signal. Summed up:
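Cell model: human HepaRG, approx. 100,000 cells/well, 0.5% DMSO vehicle. Exposure lasts 48 h; phenobarbital 1 mM serves as induction positive control. Gene expression is measured by qRT-PCR against three endogenous control genes.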

Read-out in assay [11]: UDP glucuronosyltransferase (UGT1A1), UGT1A1 (gene 54658)
The experiment in a line: LTEA_HepaRG_UGT1A1: Life Technologies and Expression Analysis (LTEA) Assay for UDP glucuronosyltransferase (UGT1A1) using HepaRG (AID 2283538). Conditions: mRNA level, 48 h; actives raise or lower the signal. Summed up:
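HepaRG, 48 h chemical exposure (top 100 uM, half-log 8-pt, 0.5% DMSO vehicle), duplicate wells; qRT-PCR (TaqMan, Fluidigm array) for UGT1A1 mRNA, housekeeping-normalized; bidirectional curve fit vs DMSO baseline.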

Read-out in assay [12]: UDP glucuronosyltransferase (UGT1A6), UGT1A6 (gene 54578)
The experiment in a line: LTEA_HepaRG_UGT1A6: Life Technologies and Expression Analysis (LTEA) Assay for UDP glucuronosyltransferase (UGT1A6) using HepaRG (AID 2283539). Conditions: mRNA level, 48 h; actives raise or lower the signal. Summed up: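 qRT-PCR readout of UGT1A6 mRNA (normalized to ACTB/GAPDH/POLR2A) in differentiated HepaRG cells after 48 h chemical exposure; 8 concentrations, top 100 uM, half-log steps, 0.5% DMSO. Bidirectional curve fit relative to DMSO baseline.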

Read-out in assay [13]: X-box binding protein 1 (XBP1), XBP1 (gene 7494)
The assay is described as follows: LTEA_HepaRG_XBP1: Life Technologies and Expression Analysis (LTEA) Assay for X-box binding protein 1 (XBP1) using HepaRG (AID 2283540). Conditions: mRNA level, 48 h; actives raise or lower the signal. Put shortly:
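HepaRG, 48 h exposure, 8-pt half-log CRC top 100 uM, 0.5% DMSO vehicle, duplicates. Readout: TaqMan qRT-PCR of XBP1 mRNA, housekeeping-normalised (ACTB/GAPDH/POLR2A); bidirectional fit vs DMSO baseline.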

Assay [14] is described as follows: LTEA_HepaRG_LDH_cytotoxicity: Cytotoxicity Assessment in the Life Technologies and Expression Analysis (LTEA) Assay (AID 2283563; active means hit-call score of the fitted dose curve at least 0.9, where 1 is the maximum;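 on AC50: LDH activity released into spent culture medium as a marker of cell death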). Summed up: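 HepaRG (human liver line), 48 h exposure, 8-pt half-log series from 100 uM, 0.5% DMSO vehicle, duplicates. Read-out: LDH in spent medium. Positive-direction fit vs DMSO baseline.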
Read-out in assay [15]: Cellular tumor antigen p53 (Homo sapiens) (UniProt P04637)
The experiment in a line: LTEA_HepaRG_TP53: Life Technologies and Expression Analysis (LTEA) Assay for Tumor Protein P53 (TP53) using HepaRG (AID 2283537). Conditions: mRNA level, 48 h; actives raise or lower the signal. Summed up:
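TP53 transcript measured by qRT-PCR, normalized to three housekeeping genes, after 48 h treatment of human HepaRG cultures with chemicals from 100 uM downward in half-log steps (0.5% DMSO vehicle, serum-free induction medium). Up- or down-regulation fitted against DMSO.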

Assay [16] can be described thus: TOX21_p53_BLA_p2_viability: Viability Assessment in the Tox21 HCT-116 p53 Agonism Beta-lactamase Assay, Phase 2 (AID 2283591; active means hit-call score of the fitted dose curve at least 0.9, where 1 is the maximum;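 further: actives lower the ATP signal meaning cytotoxicity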). Put shortly:
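HCT-116 p53-bla cells (4000/well) rested 5 h at 37C, then received compounds in DMSO (217-fold dilution) for 16 h at 37C, 5% CO2. After the CCF4 read, CellTiter-Glo was added; ATP luminescence was read after 30 min at room temperature.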

Assay [17] concerns the target Cellular tumor antigen p53 (Homo sapiens) (UniProt P04637). The experiment in a line: TOX21_p53_BLA_p2_ratio: Tox21 HCT-116 p53 Agonism Beta-lactamase Assay, Ratio, Phase 2 (AID 2283592; active means hit-call score of the fitted dose curve at least 0.9, where 1 is the maximum). Put shortly:
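Readout: blue/green (460/530 nm) FRET emission ratio after 2 h CCF4-AM loading at room temperature, excitation 405 nm. HCT116 p53 bla cells, 16 h compound exposure at 37C, 5% CO2; agonist direction fitted against DMSO baseline.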

Assay [18] can be described thus: TOX21_p53_BLA_p3_viability: Viability Assessment in the Tox21 HCT-116 p53 Agonism Beta-lactamase Assay, Phase 3 (AID 2283593; active means hit-call score of the fitted dose curve at least 0.9, where 1 is the maximum;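 further: cells exposed to compound for 16 h before reading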). Put shortly: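 HCT-116 cells (4000/well) rested 5 h at 37C, then got DMSO compounds by pin tool (217-fold dilution) for 16 h at 37C, 5% CO2. After the bla read, CellTiter-Glo was added and luminescence read at 30 min, room temperature.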

Inconclusive results are not listed. Active and inactive are the calls of the source. How the source made its calls, unless noted: active means hit-call score of the fitted dose curve at least 0.9, where 1 is the maximum; inactive means score below 0.9.

Chain of Nuclear factor erythroid 2-related factor 2 (Homo sapiens) (Q16236 whole entry, looked up): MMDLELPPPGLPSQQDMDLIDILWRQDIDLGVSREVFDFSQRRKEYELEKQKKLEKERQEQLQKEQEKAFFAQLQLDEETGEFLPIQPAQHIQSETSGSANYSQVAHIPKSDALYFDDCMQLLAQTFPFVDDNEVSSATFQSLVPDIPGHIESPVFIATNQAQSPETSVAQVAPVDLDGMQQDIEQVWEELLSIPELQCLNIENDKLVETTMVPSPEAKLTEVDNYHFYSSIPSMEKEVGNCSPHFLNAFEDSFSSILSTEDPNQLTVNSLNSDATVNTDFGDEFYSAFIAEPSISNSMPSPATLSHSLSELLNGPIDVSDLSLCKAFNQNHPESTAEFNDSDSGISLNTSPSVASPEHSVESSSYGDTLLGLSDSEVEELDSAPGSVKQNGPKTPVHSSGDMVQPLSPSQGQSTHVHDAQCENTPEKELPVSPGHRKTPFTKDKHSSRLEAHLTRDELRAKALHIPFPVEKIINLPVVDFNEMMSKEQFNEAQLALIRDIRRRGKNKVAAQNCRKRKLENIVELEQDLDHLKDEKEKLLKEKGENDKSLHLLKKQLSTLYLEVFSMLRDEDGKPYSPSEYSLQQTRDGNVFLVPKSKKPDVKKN
Chain of Cellular tumor antigen p53 (Homo sapiens) (P04637 whole entry, looked up): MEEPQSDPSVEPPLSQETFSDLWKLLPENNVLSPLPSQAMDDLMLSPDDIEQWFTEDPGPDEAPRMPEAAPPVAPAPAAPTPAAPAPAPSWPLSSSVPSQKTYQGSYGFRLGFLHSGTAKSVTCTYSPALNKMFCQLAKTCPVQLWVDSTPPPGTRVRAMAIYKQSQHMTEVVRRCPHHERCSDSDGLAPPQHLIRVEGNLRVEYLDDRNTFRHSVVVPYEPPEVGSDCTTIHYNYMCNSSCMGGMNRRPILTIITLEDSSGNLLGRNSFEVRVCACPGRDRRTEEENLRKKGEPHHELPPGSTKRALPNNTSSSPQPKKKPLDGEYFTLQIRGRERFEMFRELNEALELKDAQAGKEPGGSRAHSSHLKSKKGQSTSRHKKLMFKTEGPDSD
Chain of Signal transducer and activator of transcription 3 (Homo sapiens) (P40763 whole entry, looked up): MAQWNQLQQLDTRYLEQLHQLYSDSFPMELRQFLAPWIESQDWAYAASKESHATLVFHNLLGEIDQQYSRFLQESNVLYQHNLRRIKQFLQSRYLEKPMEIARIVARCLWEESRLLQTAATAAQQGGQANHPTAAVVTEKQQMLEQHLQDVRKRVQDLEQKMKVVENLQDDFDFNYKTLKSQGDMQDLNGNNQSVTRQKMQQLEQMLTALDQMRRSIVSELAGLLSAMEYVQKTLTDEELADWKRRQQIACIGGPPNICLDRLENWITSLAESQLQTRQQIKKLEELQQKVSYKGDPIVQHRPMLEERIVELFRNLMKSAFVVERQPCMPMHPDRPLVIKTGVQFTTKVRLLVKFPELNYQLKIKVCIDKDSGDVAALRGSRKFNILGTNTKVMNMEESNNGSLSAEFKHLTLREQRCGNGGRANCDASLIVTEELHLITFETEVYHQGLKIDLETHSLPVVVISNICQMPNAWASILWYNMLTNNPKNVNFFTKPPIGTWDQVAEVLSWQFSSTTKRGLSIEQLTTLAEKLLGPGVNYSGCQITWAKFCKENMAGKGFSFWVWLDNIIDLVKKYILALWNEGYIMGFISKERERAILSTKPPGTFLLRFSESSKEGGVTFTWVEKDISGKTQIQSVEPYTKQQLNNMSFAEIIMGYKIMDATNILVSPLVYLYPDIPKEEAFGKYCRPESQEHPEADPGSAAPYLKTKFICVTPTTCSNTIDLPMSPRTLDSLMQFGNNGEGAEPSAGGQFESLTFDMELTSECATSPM

Regarding `Cc1ccn2nc(S(=O)(=O)Nc3c(F)cccc3F)nc2n1`, the call in assay [1], in [2], in [3], in [4], in [5] and in [6] was inactive. The compound was called inactive in [7], in [8], in [9], in assay [10], in [11] and in [12]. The result in [13] and in assay [14] was inactive.

For the compound `Cc1cc(C2CC2)nc(Nc2ccccc2)n1`, the result in assay [1], in assay [2], in [3], in [4], in assay [5] and in [6] was inactive. The call in assay [7], in assay [8], in assay [9], in assay [15], in [12] and in [13] was inactive. In addition, the result in assay [17] and in assay [18] was inactive. The concentration at half-maximal activity (AC50) in assay [10] was 50 µM (active); in assay [11] it was 50 µM (active); in assay [14], 73.7 µM (active); in [16] it was 62.2 µM (active).

In the case of `CC(C1CC1)C(O)(Cn1cncn1)c1ccc(Cl)cc1` (stereo not given), the outcome in assay [1], in [2], in [3], in assay [5], in assay [6] and in [7] was inactive. In addition, the result in assay [8], in [9], in [15], in [11], in [12] and in assay [14] was inactive. Moreover, the compound was classed as inactive in assay [16] and in [18]. Besides, the half-maximal activity concentration (AC50) in [4] is 389 nM (active); in assay [10], 28.1 µM (active).

Regarding `CCOP(=O)(SC(C)CC)N1CCSC1=O` (stereo not given), the call in assay [1], in [2], in assay [3], in [4], in assay [5] and in [6] was inactive. Besides, the outcome in [7], in [8], in [9], in assay [10], in assay [11] and in assay [12] was inactive. Further, the result in assay [13] and in assay [14] was inactive.

In the case of `C[N+]1(C)CCCCC1`, the result in assay [1], in assay [2], in [3], in [4], in [5] and in [6] was inactive. The compound was called inactive in [7], in assay [8], in assay [9], in assay [10], in [15] and in [11]. The result in assay [12], in assay [13], in assay [14] and in [17] was inactive.

With `CCOC(=O)COc1cc(-c2nn(C)c(OC(F)F)c2Cl)c(F)cc1Cl`, the result in assay [1], in assay [2], in assay [3], in [4], in assay [5] and in [6] was inactive. The compound was called inactive in [7], in assay [8], in assay [9], in [10], in [15] and in assay [12]. Also, the result in [13], in assay [14], in assay [16] and in assay [18] was inactive. In [11], the AC50 was 50 µM (active).

As for `Nc1nc(N)nc(NC2CC2)n1`, the call in assay [1], in assay [2], in assay [3], in assay [4], in assay [5] and in assay [6] was inactive. In addition, the call in assay [7], in assay [8], in assay [9], in [10], in assay [15] and in assay [11] was inactive. Besides, the outcome in assay [12], in assay [13], in [14], in assay [16], in assay [17] and in [18] was inactive.

On to `CCCCOC(=O)c1ccccc1C(=O)O`, for which the compound was classed as inactive in [1], in assay [2], in assay [3], in assay [4], in [5] and in [6]. For the same compound, the outcome in assay [7], in assay [8], in [9], in assay [10], in assay [15] and in [12] was inactive. Also, the call in [13], in assay [14], in assay [16] and in [17] was inactive. Moreover, the AC50 in [11] was 17 µM (active).

For the origin of these results see PubChem BioAssay (EPA / NIEHS).
